PubChem BioAssay (Tox21)
Results filed as inconclusive are left out. The source made the active and inactive calls. Unless noted, the call rests on the fitted dose curve; in most records, active means well fitted curve in the direction sought with a large enough effect in the repeat runs; inconclusive means weak or mixed curves; inactive means no such curve, though single readings can be large; an effect the other way counts as inactive or inconclusive.

Legend:
[1] = qHTS assay to identify small molecule agonists of the peroxisome proliferator-activated receptor delta (PPARd) signaling pathway - cell viability counter screen (AID 743211); further: nearly all actives have a fitted effect of over 55% in size
Outline: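 Tox21 library compounds, delivered in DMSO, were incubated 17 h with PPARd-bla HEK293H cells; cytotoxicity was taken from CellTiter-Glo luminescence read 30 min after reagent addition.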

[2] = target: Peroxisome proliferator-activated receptor delta (Homo sapiens) (UniProt Q03181); assay: qHTS assay to identify small molecule agonists of the peroxisome proliferator-activated receptor delta (PPARd) signaling pathway (AID 743212; calls by dose curve)
Chain of Peroxisome proliferator-activated receptor delta (Homo sapiens) (Q03181 whole entry, looked up): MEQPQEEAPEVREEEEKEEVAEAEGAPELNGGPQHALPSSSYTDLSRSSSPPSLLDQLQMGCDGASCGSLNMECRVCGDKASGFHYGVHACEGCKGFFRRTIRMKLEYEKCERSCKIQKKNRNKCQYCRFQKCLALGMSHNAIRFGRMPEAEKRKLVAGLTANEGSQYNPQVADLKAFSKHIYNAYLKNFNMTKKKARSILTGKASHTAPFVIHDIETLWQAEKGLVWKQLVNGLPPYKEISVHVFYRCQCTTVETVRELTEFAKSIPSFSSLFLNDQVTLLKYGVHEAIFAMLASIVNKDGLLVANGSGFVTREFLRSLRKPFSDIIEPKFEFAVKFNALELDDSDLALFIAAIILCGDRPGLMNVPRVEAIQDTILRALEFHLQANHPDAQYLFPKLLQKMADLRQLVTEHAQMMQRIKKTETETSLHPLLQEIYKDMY
Outline: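 HEK293H PPARd-bla cells; 5 h preincubation 37 C/5% CO2; compound (DMSO) 37 C; LiveBLAzer B/G FRET substrate 2 h RT; fluorescence intensity.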

[3] = qHTS assay to identify small molecule antagonists of the peroxisome proliferator-activated receptor delta (PPARd) signaling pathway - cell viability counter screen (AID 743213); further: nearly all actives have a fitted effect of over 50% in size
Outline: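 Viability counter-screen, qHTS format: PPARd-bla HEK293H, L165041 300 nM final, 17 h compound exposure at 37 C, CellTiter-Glo luminescence after 30 min RT.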

[4] = target: Peroxisome proliferator-activated receptor delta (Homo sapiens) (UniProt Q03181); assay: qHTS assay to identify small molecule antagonists of the peroxisome proliferator-activated receptor delta (PPARd) signaling pathway (AID 743215; active means well fitted inhibition curve with a large enough effect in the signal ratio in the repeat runs, not every such curve was filed as active; the % refers to the signal ratio;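 further: cells stimulated with agonist L165041 at 300 nM final during compound exposure; series mostly up to about 62 µM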)
Outline: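 PPARd-bla HEK293H cells (UAS-bla reporter) preincubated 5 h, then given compound plus 300 nM final L165041 agonist for 17 h at 37 C. Beta-lactamase activity read by LiveBLAzer B/G FRET substrate fluorescence after 2 h at room temperature.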

[5] = target: Bile acid receptor (Homo sapiens) (UniProt Q96RI1); assay: qHTS assay to identify small molecule antagonists of the farnesoid-X-receptor (FXR) signaling pathway (AID 743217; active means well fitted inhibition curve with a large enough effect in the signal ratio in the repeat runs, not every such curve was filed as active; the % refers to the signal ratio)
Chain of Bile acid receptor (Homo sapiens) (Q96RI1 whole entry, looked up): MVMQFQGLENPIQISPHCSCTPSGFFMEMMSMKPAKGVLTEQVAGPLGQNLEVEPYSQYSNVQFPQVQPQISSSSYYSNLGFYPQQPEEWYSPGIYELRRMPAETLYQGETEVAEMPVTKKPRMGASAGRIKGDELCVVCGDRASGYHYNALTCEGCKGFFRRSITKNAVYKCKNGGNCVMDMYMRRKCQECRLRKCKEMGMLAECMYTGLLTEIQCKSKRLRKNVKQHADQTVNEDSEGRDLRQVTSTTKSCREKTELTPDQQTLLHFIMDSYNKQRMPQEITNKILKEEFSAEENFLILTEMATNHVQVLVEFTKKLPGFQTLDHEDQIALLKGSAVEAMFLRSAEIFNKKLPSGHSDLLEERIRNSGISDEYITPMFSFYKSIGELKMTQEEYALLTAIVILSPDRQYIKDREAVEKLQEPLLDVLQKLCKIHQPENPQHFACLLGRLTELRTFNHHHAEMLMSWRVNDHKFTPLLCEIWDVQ
Outline: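 FXR-UAS-bla HEK 293T cells (beta-lactamase reporter) given compound plus chenodeoxycholic acid (50 uM final), 16 h at 37C. LiveBLAzer B/G FRET substrate added for 2 h at room temperature; fluorescence read.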

[6] = qHTS assay to identify small molecule agonists of the farnesoid-X-receptor (FXR) signaling pathway - cell viability counter screen (AID 743218); further: nearly all actives have a fitted effect of over 45% in size
Outline: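 FXR-UAS-bla HEK 293T cells exposed to compounds for 16 h at 37C. Cytotoxicity read in the same wells by CellTiter-Glo luminescence after 30 min at room temperature, following the beta-lactamase FRET read.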

[7] = target: Bile acid receptor (Homo sapiens) (UniProt Q96RI1); assay: qHTS assay to identify small molecule agonists of the farnesoid-X-receptor (FXR) signaling pathway (AID 743220; active means well fitted activation curve with a large enough effect in the signal ratio in the repeat runs, not every such curve was filed as active; the % refers to the signal ratio)
Outline: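 Beta-lactamase reporter under UAS control in GeneBLAzer FXR HEK 293T cells (5000/well) measured with LiveBLAzer FRET substrate after 2 h at room temperature. Compound exposure lasted 16 h at 37C.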

[8] = target: Vitamin D3 receptor (Homo sapiens) (UniProt P11473); assay: qHTS assay to identify small molecule agonists of the vitamin D receptor (VDR) signaling pathway (AID 743222; calls by dose curve)
Chain of Vitamin D3 receptor (Homo sapiens) (P11473 whole entry, looked up): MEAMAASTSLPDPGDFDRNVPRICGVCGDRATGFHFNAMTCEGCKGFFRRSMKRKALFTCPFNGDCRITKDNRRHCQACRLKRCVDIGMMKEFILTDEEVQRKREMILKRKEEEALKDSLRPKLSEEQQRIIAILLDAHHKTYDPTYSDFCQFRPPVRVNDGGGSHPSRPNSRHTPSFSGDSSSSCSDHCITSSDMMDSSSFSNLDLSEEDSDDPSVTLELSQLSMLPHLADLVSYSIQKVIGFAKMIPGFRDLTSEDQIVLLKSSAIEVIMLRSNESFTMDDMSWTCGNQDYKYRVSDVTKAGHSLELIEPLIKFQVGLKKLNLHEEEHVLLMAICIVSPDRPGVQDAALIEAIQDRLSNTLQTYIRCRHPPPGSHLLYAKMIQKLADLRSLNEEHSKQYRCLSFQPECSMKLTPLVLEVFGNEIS
Outline: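 VDR-bla cells plated 4 h at 37 C, then exposed to compounds for 16 h at 37 C. Beta-lactamase reporter activity measured by fluorescence after 2 h room-temperature loading with LiveBLAzer B/G FRET substrate.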

[9] = target: Vitamin D3 receptor (Homo sapiens) (UniProt P11473); assay: qHTS assay to identify small molecule antagonists of the vitamin D receptor (VDR) signaling pathway (AID 743223; active means well fitted inhibition curve with a large enough effect in the signal ratio in the repeat runs, not every such curve was filed as active; the % refers to the signal ratio)
Outline: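 Quantitative HTS in VDR-bla reporter cells stimulated with 1alpha,25-dihydroxyvitamin D3, 3 nM final. Compound exposure 16 h, 37C, 5% CO2. Read-out: beta-lactamase FRET substrate fluorescence, 2 h RT.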

[10] = qHTS assay to identify small molecule agonists of the vitamin D receptor (VDR) signaling pathway - cell viability counter screen (AID 743224); further: series mostly up to about 63 µM; nearly all actives have a fitted effect of over 50% in size
Outline: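 VDR-bla cells, 4 h after plating, exposed to compounds for 16 h at 37C; viability then read in the same wells as CellTiter-Glo luminescence after 30 min at room temperature, following the bla FRET read.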

[11] = qHTS assay to identify small molecule antagonists of the vitamin D receptor (VDR) signaling pathway - cell viability counter screen (AID 743225); further: nearly all actives have a fitted effect of over 50% in size
Outline: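 Same-well multiplex: following 16 h treatment of HEK 293T cells carrying a UAS-driven beta-lactamase reporter with compound and agonist (3 nM final), and a 2 h FRET substrate step, CellTiter-Glo was added and luminescence read after 30 min.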

[12] = qHTS assay to identify small molecule agonists of the NFkB signaling pathway (AID 1159509; active means well fitted curve in the direction sought with a large enough effect in the signal ratio in the repeat runs, not every such curve was filed as active; the % refers to the signal ratio; further: series mostly up to about 61 µM)
Outline: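 NFkB-bla ME-180 cells carry a beta-lactamase reporter under an NF-kB response element. They were plated overnight, then exposed to compounds for 5 h at 37 C. Read-out is LiveBLAzer FRET after 1.5 hr at room temperature (405 nm excitation; 460/530 nm emission).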

[13] = qHTS assay to identify small molecule agonists of the NFkB signaling pathway - cell viability counter screen (AID 1159515; calls by dose curve; further: series mostly up to about 61 µM; nearly all actives have a fitted effect of over 55% in size)
Outline: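 NFkB-bla ME-180 cells, 2,000/well, plated overnight at 37 C; compound added for 5 hr at 37 C. Viability read in the same wells as the bla reporter, by CellTiter-Glo luminescence after 30 min at room temperature.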

[14] = qHTS assay to identify small molecule agonists of the endoplasmic reticulum stress response signaling pathway - cell viability counter screen (AID 1159517; calls by dose curve;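 further: HeLa cells carrying an ER stress response element beta-lactamase reporter; series mostly up to about 61 µM; nearly all actives have a fitted effect of over 50% in size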)
Outline: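 HeLa cells carrying an ESRE-driven beta-lactamase reporter receive compound for 5 hr at 37 C. Cell viability is then gauged with CellTiter-Glo by luminescence, 30 min at room temperature.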

[15] = qHTS assay to identify small molecule antagonists of the retinoid-related orphan receptor gamma (ROR-gamma) signaling pathway - cell viability counter screen (AID 1159520); further: nearly all actives have a fitted effect of over 50% in size
Outline: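 Cytotoxicity was read from cellular ATP (CellTiter-Glo luminescence) after 16 hr at 37 C with 1 uM doxycycline induction. The inducer was added 2 hr after compound transfer to Tet-on ROR gamma CHO cells.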

[16] = target: Nuclear receptor ROR-gamma (Homo sapiens) (UniProt P51449); assay: qHTS assay to identify small molecule antagonists of the retinoid-related orphan receptor gamma (ROR-gamma) signaling pathway (AID 1159521)
Outline: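 Inducible-expression reporter assay: doxycycline (1 uM final) switched on RORγ in CHO cells bearing a ROR response element-luciferase construct, with test compounds present from 2 h beforehand. Decreased luminescence after 16 h defined antagonist activity.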

[17] = qHTS assay to identify small molecule agonists of the AP-1 signaling pathway - cell viability counter screen (AID 1159525; calls by dose curve; further: nearly all actives have a fitted effect of over 55% in size)
Outline: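 Luminescent ATP readout (Cell Titer Glo, 30 min RT), normalised to DMSO and tetra n-octyl ammonium bromide controls. Cells were ME-180 AP-1-bla in 0.5% dialyzed FBS Opti-MEM, with a 5 h, 37 °C compound exposure.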

[18] = qHTS assay to identify small molecule agonists of the AP-1 signaling pathway (AID 1159526; calls by dose curve)
[19] = qHTS assay to identify small molecule antagonists of the farnesoid-X-receptor (FXR) signaling pathway - cell viability counter screen (AID 743221; active means well fitted cell-killing curve with a large enough effect in the repeat runs, not every such curve was filed as active; further: nearly all actives have a fitted effect of over 50% in size)
Outline: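 Cytotoxicity is taken from ATP luminescence (CellTiter-Glo, 30 min, room temperature) in FXR-bla HEK 293T cells previously incubated 16 h at 37 C with compound and chenodeoxycholic acid at 50 uM final.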

[20] = qHTS assay to identify small molecule agonists of the endoplasmic reticulum stress response signaling pathway (AID 1159516; active means well fitted activation curve with a large enough effect in the signal ratio in the repeat runs, not every such curve was filed as active; the % refers to the signal ratio)
Outline: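 CellSensor ESRE-bla HeLa cells, 1,500 per well, plated overnight, then exposed to compounds for 5 hr at 37 C. Beta-lactamase reporter read with LiveBLAzer B/G FRET substrate after 2 hr at room temperature, 405 nm excitation, 460 and 530 nm emission.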

Measured: Potency

CC(=O)C(C)=O
not listed: [19] | [20]
inactive: all other assays above

COc1ccc(C2C(=O)c3ccccc3C2=O)cc1
inactive: [1] | [3] | [6] | [19] | [8] | [9] | [11] | [12] | [13] | [20] | [18]

CCC(CO)(CO)[N+](=O)[O-]
not listed: [3] | [11] | [20]
inactive: all other assays above

CCCCC[C@H](O)/C=C/[C@H]1[C@H](O)CC(=O)[C@@H]1C/C=C\CCCC(=O)O
not listed: [2] | [5] | [7] | [9] | [20]
inactive: all other assays above

CC(C)(C)CCCCCCOC(=O)c1ccccc1C(=O)OCCCCCCC(C)(C)C
not listed: [3] | [20]
inactive: all other assays above

O=C(O)CCC(=O)c1ccc(-c2ccccc2)cc1
not listed: [20]
inactive: all other assays above

CC/C=C\C/C=C\C/C=C\CCCCCCCC(=O)OCC
not listed: [6] | [9] | [10] | [11] | [20]
inactive: all other assays above

Cc1ccccc1S(N)(=O)=O
not listed: [2] | [4] | [20]
inactive: all other assays above
